# Where “and” joins values, the source holds several entries; their conditions need not be identical. Identical values can stand only once. Unmarked numbers belong to inactive results.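 The calls were made as follows: active = fitted curve rises past 20% activation at a concentration no higher than the top valid tested dose; inactive = activity opposite to the expected signal increase, and the rest.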
# Experiment: Rlm1 cell wall stress reporter activators, dose response, S. cerevisiae reporter strain, C. neoformans project, dry powder (AID 743130)
# Settings: S. cerevisiae Rlm1-lacZ reporter, luminescence, 4 h, stronger effect = higher value; at 35 µM unless noted
row,Structure (SMILES),maximal activation
1,Cc1cccc(OCCn2c(=S)[nH]c3cc(C(F)(F)F)ccc32)c1,-9% [at 16 µM]
2,Cc1ccc2c(c1)[nH]c(=S)n2CCOc1ccccc1,1.98%
3,Fc1cccc2c1[nH]c(=S)n2CCOc1ccccc1,-3.67% [at 8 µM]
4,COC(=O)C1=C(C)N(Cc2ccc(Br)cc2)C(=S)NC1c1ccc(OC)cc1 (centres undefined),5.5% [at 0.26 µM]
5,CCOC(=O)c1c(NC(=O)CNCCN(C)C)sc(C)c1-c1ccccc1,-3% [at 2.1 µM]
6,Cc1ccc(C(C)C)c(OCCn2c(=S)[nH]c3ccccc32)c1,-8.35% [at 0.5 µM]
7,CCOC(=O)c1c(-c2ccc(C(C)(C)C)cc2)csc1NC(=O)CN1CCN(C)CC1,6.67% [at 16 µM]
8,Cc1ccc(OCCn2c(C)nc3ccccc32)cc1,1.77%
9,COC(=O)C1=C(C)N(Cc2ccc(F)cc2)C(=S)NC1c1cccc(F)c1 (centres undefined),3.69%
10,CCOc1ccc(OCCn2c(=S)[nH]c3ccccc32)cc1,-9.4% [at 0.26 µM]
11,S=c1[nH]c2cccc(Cl)c2n1CCOc1ccccc1,-2.44%
12,Fc1ccccc1OCCn1c(=S)[nH]c2ccccc21,-3.96%
13,Cc1ccc(OCCn2c(SCCO)nc3ccccc32)c(C(C)C)c1,-2.9% [at 2.1 µM]
14,COC(=O)C1=C(C)N(Cc2ccc(Cl)cc2)C(=S)NC1c1ccc(Br)cc1 (centres undefined),9% [at 2.1 µM]
15,CCOC(=O)c1c(-c2ccc(F)cc2)csc1NC(=O)CN1CCN(CC)CC1,7.91% [at 1 µM]
16,S=c1[nH]c2ccccc2n1CCOc1ccc(Cl)cc1,3.89% [at 8 µM]
17,CCOC(=O)c1c(-c2ccc(-c3ccccc3)cc2)csc1NC(=O)CNCCN(C)C,-12.6%
18,COC(=O)C1=C(C)N(Cc2ccc(Br)cc2)C(=S)NC1c1ccc(F)cc1 (centres undefined),9.62% [at 16 µM]
19,CCOC(=O)c1c(-c2ccc(F)cc2)csc1NC(=O)CN1CCN(C)CC1,8.68% [at 16 µM]
20,Cc1ccc(OCCn2cnc3ccccc32)cc1,-5.3% [at 4.2 µM]
21,Cc1ccc(OCCn2c(=S)[nH]c3ccccc32)cc1,-4.62%
22,CCOC(=O)c1c(-c2ccc(C(C)(C)C)cc2)csc1NC(=O)CN1CCN(CC)CC1,2.55% [at 8 µM]
23,CCOC(=O)c1c(-c2ccc(OC)cc2)csc1NC(=O)CN(C)CC(=O)N(C)C,-2.31% [at 4.2 µM]
24,S=c1[nH]c2ccccc2n1CCOc1ccccc1,3.85% [at 4.2 µM]
25,CCOC(=O)c1c(NC(=O)CN2CCN(C)CC2)sc(C)c1-c1ccc(C)cc1,5.75%
26,COC(=O)C1=C(C)N(Cc2ccccc2)C(=S)NC1c1ccc(Br)cc1 (centres undefined),6.99% [at 8 µM]
27,O=c1[nH]c2ccccc2n1CCOc1ccccc1,6.24% [at 2.1 µM] and 3.18% [at 2.1 µM]
28,Cc1ccccc1OCCn1c(=S)[nH]c2ccccc21,-3.77% [at 1 µM]
29,c1ccc(OCCn2cnc3ccccc32)cc1,-5.78% [at 1 µM]

# Source: PubChem BioAssay AID743130 (Broad Institute, 2013)
